Test [1] can be described thus: Nuclear factor erythroid 2-related factor 2/antioxidant responsive element (Nrf2/ARE) small molecule agonists: qHTS cell viability counter screen in human keratinocytes (AID 1919968; active means well fitted curve in the direction sought with a large enough effect in the repeat runs; an effect the other way counts as inactive or inconclusive; further: nearly all actives have a fitted effect of over 55% in size; further: potency means the concentration at half of the fitted maximal effect). An outline of the steps:
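Cells of the KeratinoSens line were plated at 1,500 per well and left for 5 h before compound transfer from DMSO stocks. After a 23 h incubation (37 C, 5% CO2), CellTiter-Fluor was added. Signal was taken as fluorescence intensity 1 h later.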
A general note: Quantitative high-throughput screening tests each substance at several concentrations.

A short description of test [2]: Nuclear factor erythroid 2-related factor 2/antioxidant responsive element (Nrf2/ARE) small molecule agonists: luciferase reporter gene qHTS assay in human keratinocytes (AID 1919969). Further: nearly all actives have a fitted effect of over 35% in size. Further: potency means the concentration at half of the fitted maximal effect.
In test [3] the target is Gonadotropin-releasing hormone receptor (Homo sapiens) (UniProt P30968). The test is described as follows: Human gonadotropin-releasing hormone receptor (GnRHR) small molecule agonists, calcium flux assay in GnRHR-HEK293 cells (AID 1920063). Further: nearly all actives have a fitted effect of over 35% in size. An outline of the steps: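 Compounds dissolved in DMSO are pin-transferred onto dye-loaded GnRHR-HEK293 cells, which were seeded 18 h before at 37 C/5% CO2. Calcium signal is read as fluorescence intensity at 1 s intervals for 3 min.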
Chain of Gonadotropin-releasing hormone receptor (Homo sapiens) (P30968 whole entry, looked up): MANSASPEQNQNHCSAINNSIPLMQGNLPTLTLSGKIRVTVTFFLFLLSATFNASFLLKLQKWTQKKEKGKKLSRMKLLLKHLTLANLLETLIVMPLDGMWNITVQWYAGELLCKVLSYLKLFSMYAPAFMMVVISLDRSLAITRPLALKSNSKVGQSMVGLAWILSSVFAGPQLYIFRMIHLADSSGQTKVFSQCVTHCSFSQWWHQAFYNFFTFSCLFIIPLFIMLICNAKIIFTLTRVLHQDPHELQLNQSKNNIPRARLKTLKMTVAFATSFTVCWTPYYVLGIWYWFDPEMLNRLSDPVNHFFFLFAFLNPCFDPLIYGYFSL
For orientation: Calcium flux is commonly read through the fluorescence of an indicator in the cells.

The target in test [4] is KiSS-1 receptor (Homo sapiens) (UniProt Q969F8). The test is described as follows: Human kisspeptin (KISS1R) small molecule agonists, calcium flux assay in KISS1R-HEK293 cells (AID 1920064; active means well fitted curve in the direction sought with a large enough effect in the repeat runs; an effect the other way counts as inactive or inconclusive). Put shortly: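 Cell line: HEK293, stable human KISS1R. Dye loading 1 h at 37 C after 18 h culture. Read: kinetic fluorescence, 480/540 nm, 3 min at 1 s intervals.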
Chain of KiSS-1 receptor (Homo sapiens) (Q969F8 whole entry, looked up): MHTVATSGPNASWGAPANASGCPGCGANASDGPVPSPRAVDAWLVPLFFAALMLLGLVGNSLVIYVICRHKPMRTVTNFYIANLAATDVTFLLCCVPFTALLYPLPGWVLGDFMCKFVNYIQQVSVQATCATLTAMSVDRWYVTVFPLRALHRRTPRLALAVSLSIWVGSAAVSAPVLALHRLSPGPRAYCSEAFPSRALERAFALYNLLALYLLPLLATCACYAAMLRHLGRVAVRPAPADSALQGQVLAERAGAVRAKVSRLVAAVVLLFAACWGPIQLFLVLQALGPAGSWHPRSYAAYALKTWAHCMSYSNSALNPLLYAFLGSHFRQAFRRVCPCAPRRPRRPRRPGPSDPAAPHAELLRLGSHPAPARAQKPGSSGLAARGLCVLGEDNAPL
Test [5] can be described thus: G protein-coupled receptor (GPCR) small molecule agonists, calcium flux assay: HEK293 wild type cell line counter screen (AID 1920065). Put shortly:
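Tox21 10K compounds, 15 concentrations each in triplicate, pin-transferred in DMSO onto dye-loaded cells; kinetic read at 480/540 nm for 3 min, 1 s intervals.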

Test [6] can be described thus: p53 small molecule agonists, cell-based qHTS assay with human liver microsomes: qHTS cell viability counter screen (AID 1963579). Further: nearly all actives have a fitted effect of over 45% in size. Further: potency means the concentration at half of the fitted maximal effect. An outline of the steps: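 Cells carrying the p53 response-element beta-lactamase reporter are treated for 16 h at 37 C with test compounds in the presence of human liver microsomes and NADPH (both 0.5 mg/mL final); ATP-based CellTiter-Glo luminescence then reports viability.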

A short description of test [7]: p53 small molecule agonists, cell-based qHTS assay with rat liver microsomes: qHTS cell viability counter screen (AID 1963580). Further: nearly all actives have a fitted effect of over 45% in size. Further: potency means the concentration at half of the fitted maximal effect. Put shortly:
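Cytotoxicity counter screen: intracellular ATP measured by CellTiter-Glo luminescence in the same wells as the beta-lactamase reporter read, on HCT-116 p53RE-bla cells exposed 16 h at 37 C to compounds with rat liver microsomes and NADPH, each 0.5 mg/mL final.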

A short description of test [8]: p53 small molecule agonists, cell-based qHTS assay: qHTS cell viability counter screen (AID 1963581). Further: nearly all actives have a fitted effect of over 45% in size. Put shortly: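 ATP content measured by luminescence in HCT-116 p53RE-bla cells treated 16 h at 37 C, same wells as the reporter screen.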
A short description of test [9]: cAMP Responsive Elements (CRE) small molecule agonists, cell-based qHTS assay (AID 1963590). An outline of the steps: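 HEK 293T cells stably bearing CRE-bla were plated at 2,000 cells per well and rested 18 h. Compounds, positive controls or DMSO were added for 3 h at 37 C. LiveBLAzer B/G substrate was then loaded for 2 h at room temperature.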
Test [10] in a line: cAMP Responsive Elements (CRE) small molecule antagonists, cell-based qHTS assay (AID 1963591; active means well fitted inhibition curve with a large enough effect in the signal ratio in the repeat runs, not every such curve was filed as active; the % refers to the signal ratio). An outline of the steps:
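First, CRE-bla HEK293T cells settled 18 h at 37 C. Next, compound and 0.25 uM final NKH477 were applied for 3 h. Last, LiveBLAzer B/G substrate was loaded for 2 h at room temperature.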

Test [11] has as its target Beta-2 adrenergic receptor (Homo sapiens) (UniProt P07550). Kind of test: Adrenergic beta2 receptor (ADRB2) small molecule agonists, cell-based qHTS assay (AID 1963593).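 Further: CHO cells stably overexpressing human ADRB2.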 Put shortly: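 CHO cells stably over-expressing ADRB2 were plated overnight at 37C, then dosed with compounds plus a stimulation mix containing 100uM IBMX and 25uM Ro-20-1724 for 0.5hr at room temperature. cAMP was measured by HTRF competition, 1hr.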

Test [12] deals with D(2) dopamine receptor (Homo sapiens) (UniProt P14416). Kind of test: Dopamine D2 receptor (DRD2) small molecule agonists, cell-based qHTS assay (AID 1963594). Further: nearly all actives have a fitted effect of over 35% in size. Put shortly: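 HEK293 cells stably expressing human DRD2, pre-treated with PDE inhibitor Ro20-1724 (0.1 mM final) and compound 10 min at room temperature, then stimulated with NKH477 (200nM […]) for 30 min. cAMP read by HTRF (665/620 nm).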
Chain of D(2) dopamine receptor (Homo sapiens) (P14416 whole entry, looked up): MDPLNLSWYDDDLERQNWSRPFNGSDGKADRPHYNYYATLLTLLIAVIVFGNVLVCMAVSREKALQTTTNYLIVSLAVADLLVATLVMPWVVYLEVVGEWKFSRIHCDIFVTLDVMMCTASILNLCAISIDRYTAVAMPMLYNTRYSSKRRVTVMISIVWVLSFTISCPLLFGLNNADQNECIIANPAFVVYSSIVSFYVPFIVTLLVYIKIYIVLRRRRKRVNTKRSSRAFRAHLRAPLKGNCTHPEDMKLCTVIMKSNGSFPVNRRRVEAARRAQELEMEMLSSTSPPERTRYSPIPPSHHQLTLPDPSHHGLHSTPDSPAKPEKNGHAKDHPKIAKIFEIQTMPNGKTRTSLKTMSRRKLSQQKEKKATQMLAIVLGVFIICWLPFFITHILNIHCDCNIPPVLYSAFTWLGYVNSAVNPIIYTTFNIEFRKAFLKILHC

For test [13] the target is unchanged. The test is described as follows: Dopamine D2 receptor (DRD2) small molecule antagonists, cell-based qHTS assay (AID 1963595; active means well fitted inhibition curve with a large enough effect in the signal ratio in the repeat runs, with a control signal flat; the % refers to the signal ratio). An outline of the steps: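 Antagonist mode in DRD2-HEK293 cells: after compound addition with 0.1 mM Ro20-1724, cells received quinpirole (12 nM) and NKH477 (200 nM) for 30 min at room temperature; HTRF cAMP read after 1 h detection.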

The target of test [14] is 5-hydroxytryptamine receptor 2A (Homo sapiens) (UniProt P28223). Kind of test: 5-hydroxytryptamine receptor 2A (HTR2A) small molecule agonists, cell-based qHTS assay (AID 1963587). Further: nearly all actives have a fitted effect of over 30% in size. Put shortly:
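CHO cells stably expressing human HTR2A, plated 18 h, loaded with calcium dye 1 h at 37 C. Agonist mode: compounds added and intracellular calcium fluorescence recorded kinetically for 2 min at 1 sec intervals.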

Test [15] addresses Muscarinic acetylcholine receptor M1 (Homo sapiens) (UniProt P11229). The test is described as follows: Cholinergic receptor muscarinic 1 (CHRM1) small molecule antagonists, cell-based qHTS assay (AID 1963588). Further: nearly all actives have a fitted effect of over 40% in size. Put shortly: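 Compounds were tested at 15 concentrations in three independent runs. Dye-loaded CHRM1-CHO cells were exposed 5 min at room temperature before stimulation by acetylcholine added at 50nM. Intracellular calcium was read kinetically on FDSS for 3 min.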

For test [16] the target is unchanged. The test is described as follows: Cholinergic receptor muscarinic 1 (CHRM1) small molecule agonists, cell-based qHTS assay (AID 1963589). Further: nearly all actives have a fitted effect of over 35% in size. An outline of the steps: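 Homogeneous fluorescence calcium flux, agonist mode. Human M1-expressing CHO cells; compound dosed at 15 concentrations, three independent runs; signal sampled every 1 sec.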
Test [17] deals with Beta-2 adrenergic receptor (Homo sapiens) (UniProt P07550). Kind of test: Adrenergic beta2 receptor (ADRB2) small molecule antagonists, cell-based qHTS assay (AID 1963592). Further: nearly all actives have a fitted effect of over 50% in size. Further: potency means the concentration at half of the fitted maximal effect. Put shortly: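 Assay format: CHO-ADRB2 cells, 18-20hr seeding at 37C/5% CO2, then compound plus 1nM isoproterenol agonist mix for 0.5hr RT. Homogeneous time-resolved fluorescence cAMP detection after 1hr, expressed as 665/615 nm ratio.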
Chain of Beta-2 adrenergic receptor (Homo sapiens) (P07550 whole entry, looked up): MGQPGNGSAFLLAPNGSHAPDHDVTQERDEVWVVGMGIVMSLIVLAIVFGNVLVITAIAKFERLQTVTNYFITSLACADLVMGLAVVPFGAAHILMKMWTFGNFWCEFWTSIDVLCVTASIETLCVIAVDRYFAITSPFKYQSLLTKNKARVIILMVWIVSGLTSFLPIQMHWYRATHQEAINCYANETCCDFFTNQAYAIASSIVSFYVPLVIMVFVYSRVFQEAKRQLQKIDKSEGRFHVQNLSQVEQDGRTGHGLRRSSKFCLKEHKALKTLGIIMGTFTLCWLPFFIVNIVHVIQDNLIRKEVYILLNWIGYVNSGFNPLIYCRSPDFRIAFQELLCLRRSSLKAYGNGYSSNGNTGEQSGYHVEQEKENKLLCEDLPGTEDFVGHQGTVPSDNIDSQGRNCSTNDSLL

The target of test [18] is 5-hydroxytryptamine receptor 2A (Homo sapiens) (UniProt P28223). The test is described as follows: 5-hydroxytryptamine receptor 2A (HTR2A) small molecule antagonists, cell-based qHTS assay (AID 1963586). Further: nearly all actives have a fitted effect of over 45% in size. An outline of the steps:
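CHO cells stably expressing human HTR2A were plated for 18 h at 37 C, then loaded with calcium dye for 1 h. Compounds were preincubated 5 min at room temperature before DOI (4 nM solution) was added. Kinetic fluorescence was read for 3 min.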

Structures are written as SMILES. Where “and” joins values, the source holds several entries; their conditions need not be identical. Equal values may be shown once. Results filed as inconclusive are left out. A structure can be active in one record and inactive in another. Calls of active or inactive are those of the source. Unless noted, the call rests on the fitted dose curve.

Chain of 5-hydroxytryptamine receptor 2A (Homo sapiens) (P28223 whole entry, looked up): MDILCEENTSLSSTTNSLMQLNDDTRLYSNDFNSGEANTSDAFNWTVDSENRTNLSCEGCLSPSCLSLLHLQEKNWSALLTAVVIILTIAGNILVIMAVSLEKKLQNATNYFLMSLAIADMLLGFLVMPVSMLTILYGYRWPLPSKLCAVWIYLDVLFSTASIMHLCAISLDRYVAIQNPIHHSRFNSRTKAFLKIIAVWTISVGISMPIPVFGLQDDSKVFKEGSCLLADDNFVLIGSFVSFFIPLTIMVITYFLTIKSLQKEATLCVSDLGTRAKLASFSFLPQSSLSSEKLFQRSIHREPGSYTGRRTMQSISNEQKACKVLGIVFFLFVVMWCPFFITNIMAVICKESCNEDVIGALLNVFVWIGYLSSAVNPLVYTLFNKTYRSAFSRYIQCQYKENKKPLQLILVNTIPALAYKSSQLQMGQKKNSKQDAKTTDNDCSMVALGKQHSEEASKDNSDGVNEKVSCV
Chain of Muscarinic acetylcholine receptor M1 (Homo sapiens) (P11229 whole entry, looked up): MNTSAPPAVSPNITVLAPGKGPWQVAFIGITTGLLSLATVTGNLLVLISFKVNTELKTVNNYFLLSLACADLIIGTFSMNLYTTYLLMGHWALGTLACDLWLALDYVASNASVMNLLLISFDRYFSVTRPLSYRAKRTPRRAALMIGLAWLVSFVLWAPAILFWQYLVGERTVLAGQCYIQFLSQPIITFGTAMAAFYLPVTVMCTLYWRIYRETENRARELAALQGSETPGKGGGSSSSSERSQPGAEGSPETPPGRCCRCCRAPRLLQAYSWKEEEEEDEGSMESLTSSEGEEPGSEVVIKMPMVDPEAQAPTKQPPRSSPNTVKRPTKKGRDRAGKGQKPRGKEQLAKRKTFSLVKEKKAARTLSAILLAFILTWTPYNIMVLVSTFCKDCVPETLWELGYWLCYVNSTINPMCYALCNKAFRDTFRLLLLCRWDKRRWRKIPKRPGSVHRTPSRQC

In the case of `O=C1NC(=O)C(c2ccccc2)(c2ccccc2)N1`, the Potency entry in test [1], in test [2], in [3], in test [4], in [5] and in test [6] was “inactive” in each case. Also, the Potency result in test [7], in [8], in test [9], in test [10], in test [11] and in [12] was “inactive” throughout. Besides, in test [13], the Potency result was “inactive”.
Consider `CC[N+](CC)(CC(=O)Nc1c(C)cccc1C)Cc1ccccc1`, for which the Potency entry in test [1], in test [2], in test [3], in test [4], in test [5] and in [6] was “inactive” throughout. Further, the Potency entry in [7], in test [8], in test [14], in test [15], in [16] and in test [9] was “inactive” each time. For the same molecule, the Potency entry in test [10], in test [17], in [11], in test [12] and in [13] was “inactive” throughout.
For the molecule `O=C(OCc1ccccc1)c1ccccc1`, the Potency entry in test [1], in test [2], in [3], in [4], in [5] and in test [6] was “inactive” each time. Moreover, the Potency result in test [7], in test [8], in [18], in test [14], in [15] and in [16] was “inactive” throughout. The Potency entry in test [9], in [10], in test [11], in test [12] and in test [13] was “inactive” throughout.
Regarding `CC(=O)OCC(COC(C)=O)OC(C)=O`, the Potency entry in [1], in test [2], in test [3], in test [4], in [5] and in test [6] was “inactive” throughout. For the same molecule, the Potency entry in test [8], in test [9], in test [10], in test [17], in test [11] and in test [12] was “inactive” each time. Besides, the Potency result in test [13] was “inactive”.
Consider `Cc1cc(Cc2cc(C)cc(C(C)(C)C)c2O)c(O)c(C(C)(C)C)c1`, for which the Potency in test [1] was 13.8 µM (active) and 13.7 µM (active); in test [7], “inactive and 36.3 µM (active)”; in [17] it was 34.6 µM (active) and inactive. For the same molecule, the Potency result in test [2], in test [3], in test [4], in test [5], in test [8] and in test [18] was “inactive” each time. Also, the Potency result in test [14], in [15], in [16] and in test [12] was “inactive” throughout.
For the molecule `O=C(O)C(=O)O`, the Potency entry in test [1], in [2], in test [3], in test [4], in [5] and in test [6] was “inactive” throughout. Also, the Potency entry in test [7], in test [8], in test [18], in [14], in [15] and in [16] was “inactive” throughout. Also, the Potency result in test [9], in [10], in [17], in test [12] and in [13] was “inactive” throughout.
Take `O=C(Oc1ccccc1)c1ccccc1O`: the Potency result in test [1], in test [3], in test [4], in test [5], in [7] and in [8] was “inactive” each time. Besides, the Potency entry in test [18], in test [14], in test [15], in test [16], in test [9] and in [10] was “inactive” each time. For the same molecule, the Potency result in test [17], in test [11], in test [12] and in test [13] was “inactive” in each case. For the same molecule, the Potency entry was “inactive and 68.6 µM (active)” in test [2]; “inactive and 40.8 µM (active)” in [6].

The record behind these values is PubChem BioAssay (Tox21).
